# Results taken from PubChem BioAssay (Tox21).
# The source made the active and inactive calls. The call rests on the fitted dose curve; in most records, active means well fitted curve in the direction sought with a large enough effect in the repeat runs; inconclusive means weak or mixed curves; inactive means flat fitted curve, though single readings scatter.
# Test: qHTS assay to test for compound auto fluorescence at 460 nm (blue) in HepG2 cells (AID 720687)
# Details: autofluorescence 405/460 nm, 1 h; series mostly up to 91.3 µM; fluorescence, % of fluorescent control: at the top concentration
# Description: U.S. Tox21 Program National Center for Advancing Translational Sciences [NCATS] NIH Chemical Genomics Center [NCGC] U.S. Environmental Protection Agency [EPA] National Institutes of Environmental Health Sciences [NIEHS] National Toxicology Program [NTP] U.S. Food and Drug Administration [FDA] Tox21 Assay Overview: Compound auto fluorescence often interferes with screening of the compound library against various biological targets and signaling pathways. Some of these compounds may have fluorophoric properties. Such properties may interfere with the assay outputs resulting in false positives and/or negatives. To decrease such complications and ensure the compound activities are relevant in terms of biological response, the Tox21 10K compound library was screened for auto fluorescence. From the fluorophores used as reporter signals in our screening assays, the auto fluorescence equivalencies of compounds against three fluorophores have been evaluated: Triamterene, Fluorescein and Rose Bengal sodium for blue, green and red fluorescence, respectively. The fluorescence intensities were measured using Excitation/Emission wavelengths at 405/460nm, 485/535nm and 540/590nm for blue, green and red labels, respectively. This assay includes the blue fluorescence data.
# Tox21 Assay Protocol Summary: 2,000 HepG2 cells in 5 uL of culture medium (MEM containing 10% FBS) per well were dispensed into black wall/clear bottom 1536-well plates using a Multidrop Combi Dispenser (ThermoFisher Scientific, Waltham, MA). The assay plates were incubated overnight at 37 C to allow cell attachment to the well bottom, followed by the transfer of 23 nL compound or DMSO vehicle by a pintool work station (Kalypsys , San Diego, CA). After the assay plates were incubated for 1 hr at 37 C and 5% CO2, fluorescence intensities in the assay plates were measured by an Envision (PerkinElmer, Shelton, CT) plate reader using three labels for measuring blue, green and red fluorescence at […] 460, 535 and 590 nm respectively.
# On the % scale 0 is the no-effect control and ±100 the full control effect; potency means the concentration at half of the fitted maximal effect; tags describe the fitted curve by direction and shape or compound fluorescence and quenching.
Compound,"fluorescence, % of fluorescent control",Potency
CCN(C(=O)N(CC)c1ccccc1)c1ccccc1,-0.0001% (inactive),–
CCCCCCCC[N+](CCCCCCCC)(CCCCCCCC)CCCCCCCC,0.045% (inactive),–
C1CCCC1,-0.0088% (inactive),–
O=[N+]([O-])c1ccccc1Nc1ccccc1,0.0591% (inactive),–
Cc1cccc2c1cc1ccc3cccc4ccc2c1c34,8.23% [at 95.7 µM] (inactive),–
C[C@@H](NCCCc1cccc(C(F)(F)F)c1)c1cccc2ccccc12,-0.0276% [at 46 µM] (inactive),–
CN(C)[C@@H]1C(=O)C(C(N)=O)=C(O)[C@@]2(O)C(=O)C3=C(O)c4c(O)ccc(Cl)c4[C@@H](O)[C@H]3C[C@@H]12,2.91% [at 46 µM] (inactive),–
On1ccccc1=S,0.0061% (inactive),–
COc1cc(-c2nc(NC(=O)c3cc4cc(C)cc(C)c4n3CC(=O)O)sc2CCC2CCCCC2)c(OC)cc1Cl,-0.0716% (inactive),–
CC(=O)S[C@@H]1CC2=CC(=O)CC[C@]2(C)[C@H]2CC[C@@]3(C)[C@@H](CC[C@@]34CCC(=O)O4)[C@H]12,–,inactive
COc1ccc(-c2ccc3cc(C(=O)O)ccc3c2)cc1C12CC3CC(CC(C3)C1)C2,0.134% [at 46 µM] (inactive),–
O=CC=C(c1ccccc1)c1ccccc1,0.0144% (inactive),–
CN1CCC(Nc2ncc3ncnc(Nc4ccc(F)c(Cl)c4)c3n2)CC1,–,12.6 µM [fluorescent] (active)
CCCCc1oc2ccc(NS(C)(=O)=O)cc2c1C(=O)c1ccc(OCCCN(CCCC)CCCC)cc1,0.0524% [at 46 µM] (inactive),–
O=C(Nc1cccc([N+](=O)[O-])c1)c1cc2ccccc2cc1O,0.19% (inactive),–
CCCCN1CCCC[C@H]1C(=O)Nc1c(C)cccc1C,-0.185% [at 46 µM] (inactive),–
CC[C@H]1O[C@]2(CC[C@@H]1C)C[C@@H]1C[C@@H](C/C=C(\C)C[C@@H](C)/C=C/C=C3\CO[C@@H]4[C@H](O)C(C)=C[C@@H](C(=O)O1)[C@]34O)O2,-0.207% (inactive),–
NNc1nc(-c2ccc(N)cc2)cs1,0.398% (inactive),–
O=S1(=O)CC(Cl)(Cl)C(Cl)(Cl)C1,-0.113% (inactive),–
O=C(Nc1ccc(Oc2ccc(Cl)cc2)c(Cl)c1)c1cc(I)cc(I)c1O,0.0041% [at 46 µM] (inactive),–

Compound,"fluorescence, % of fluorescent control",Potency
CCN(CCC#N)c1ccc(N=Nc2c(Cl)cc([N+](=O)[O-])cc2Cl)cc1,0.326% (inactive),–
Oc1ccc2c(c1)-c1ccccc1C2,0.0528% (inactive),–
C[n+]1ccn(Cc2ccccc2)c1,0.125% (inactive),–
CC(C)OC(=O)c1cc2c(OCC(O)CNC(C)(C)C)cccc2[nH]1 (stereo not given),-0.0193% [at 46 µM] (inactive),–
[Cl][Au]([Cl])[Cl],0.0111% (inactive),–
Cc1cccc(S(=O)(=O)O)c1C,-0.163% (inactive),–
Nc1ccc2cc(S(=O)(=O)O)cc(O)c2c1N=Nc1ccccc1C(F)(F)F,-0.395% (inactive),–
Clc1ccc2nsnc2c1NC1=NCCN1,0.0821% [at 46 µM] (inactive),–
CCCCCCCCCCCCCCCC(=O)OC[C@H](O)[C@H]1OC(=O)C(O)=C1O,–,inactive
O=C(NO)C1(NS(=O)(=O)c2ccc(Oc3ccc(F)cc3)cc2)CCOCC1,-0.212% (inactive),–
Clc1ccc2cc3ccccc3cc2c1,0.449% (inactive),–
C[C@]12CCC(=O)C=C1CC[C@@H]1[C@@H]2[C@@H](O)C[C@@]2(C)[C@H]1CC[C@]2(O)C(=O)COC(=O)CCC(=O)O,-0.0999% [at 46 µM] (inactive),–
CCC1=C[C@@H]2CN(C1)Cc1c([nH]c3ccccc13)[C@@](C(=O)OC)(c1cc3c(cc1OC)N(C)[C@H]1[C@@](O)(C(=O)OC)[C@H](OC(C)=O)[C@]4(CC)C=CCN5CC[C@]31[C@@H]54)C2,0.0525% [at 46 µM] (inactive),–
COc1cc(-c2ccc(N=C=O)c(OC)c2)ccc1N=C=O,0.0313% [at 46 µM] (inactive),–
CCN(CC)CCNC(=O)c1c(C)[nH]c(/C=C2\C(=O)Nc3ccc(F)cc32)c1C,0.0203% [at 46 µM] (inactive),–
CS(=O)(=O)CCNCc1ccc(-c2ccc3ncnc(Nc4ccc(OCc5cccc(F)c5)c(Cl)c4)c3c2)o1,0.164% [at 46 µM] (inactive),–
Cc1cccc(CN2CCN(C(c3ccccc3)c3ccc(Cl)cc3)CC2)c1 (stereo not given),-0.0938% [at 18.6 µM] (inactive),–
O=c1cccccc1O,-0.0016% [at 95.7 µM] (inactive),–
C[C@@H]1C[C@H]2[C@@H]3CCC4=CC(=O)C=C[C@]4(C)[C@@]3(Cl)[C@@H](O)C[C@]2(C)[C@@]1(OC(=O)c1ccco1)C(=O)CCl,-0.0042% [at 18.6 µM] (inactive),–
O=Cc1cc(O)ccc1Br,0.0349% [at 95.7 µM] (inactive),–
